Experimental data from PubChem BioAssay (EPA / NIEHS).
Records with an inconclusive call do not appear. Active and inactive are the calls of the source. How the source made its calls, unless noted: active means hit-call score of the fitted dose curve at least 0.9, where 1 is the maximum; inconclusive means response in the unintended direction; inactive means score below 0.9.

Tests used:
[1] = TOX21_p53_BLA_p2_viability: Viability Assessment in the Tox21 HCT-116 p53 Agonism Beta-lactamase Assay, Phase 2 (AID 2283591);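 further: compound exposure lasted 16 h at 37 °C; actives lower the ATP signal meaning cytotoxicity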
How it was run: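 HCT-116 p53-bla cells (4000/well) rested 5 h at 37C, then received compounds in DMSO (217-fold dilution) for 16 h at 37C, 5% CO2. After the CCF4 read, CellTiter-Glo was added; ATP luminescence was read after 30 min at room temperature.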

[2] = target: Cellular tumor antigen p53 (Homo sapiens) (UniProt P04637); test: TOX21_p53_BLA_p2_ratio: Tox21 HCT-116 p53 Agonism Beta-lactamase Assay, Ratio, Phase 2 (AID 2283592)
Chain of Cellular tumor antigen p53 (Homo sapiens) (P04637 whole entry, looked up): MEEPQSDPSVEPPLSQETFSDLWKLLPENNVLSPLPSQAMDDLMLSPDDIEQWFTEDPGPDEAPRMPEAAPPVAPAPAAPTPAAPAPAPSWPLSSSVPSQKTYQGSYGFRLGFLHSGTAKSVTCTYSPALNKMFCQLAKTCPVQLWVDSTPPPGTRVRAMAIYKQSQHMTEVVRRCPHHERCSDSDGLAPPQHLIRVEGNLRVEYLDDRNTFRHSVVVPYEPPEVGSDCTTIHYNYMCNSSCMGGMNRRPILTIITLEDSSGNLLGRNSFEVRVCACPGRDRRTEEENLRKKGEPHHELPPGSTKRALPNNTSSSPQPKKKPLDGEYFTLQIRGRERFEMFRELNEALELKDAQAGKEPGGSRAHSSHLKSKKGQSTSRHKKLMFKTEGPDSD
How it was run: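 HCT-116 cells with p53-responsive beta-lactamase reporter, 4000 cells/well, preincubated 5 h, then compound in DMSO (217-fold dilution) for 16 h at 37C. CCF4-AM substrate 2 h at room temperature; 460/530 nm emission ratio fitted upward versus DMSO.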

[3] = target: Cellular tumor antigen p53 (Homo sapiens) (UniProt P04637); test: TOX21_p53_BLA_p3_ratio: Tox21 HCT-116 p53 Agonism Beta-lactamase Assay, Ratio, Phase 3 (AID 2283596)
How it was run: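 HCT116 p53-bla cells (4000/well) given compound in DMSO (217-fold dilution) after 5 h, incubated 16 h at 37C. CCF4-AM substrate 2 h at room temperature; 460/530 nm emission ratio, gain fitted against DMSO.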

[4] = TOX21_p53_BLA_p4_viability: Viability Assessment in the Tox21 HCT-116 p53 Agonism Beta-lactamase Assay, Phase 4 (AID 2283597);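 further: hits lower the luminescence signal meaning cytotoxicity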
How it was run: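 HCT-116 p53-bla cells, 4000/well, dosed after 5 h attachment and incubated 16 h at 37 °C, 5% CO2. Viability from CellTiter-Glo ATP luminescence after 30 min at room temperature, taken after the beta-lactamase read; loss of signal indicates cytotoxicity.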

[5] = target: Cellular tumor antigen p53 (Homo sapiens) (UniProt P04637); test: TOX21_p53_BLA_p4_ratio: Tox21 HCT-116 p53 Agonism Beta-lactamase Assay, Ratio, Phase 4 (AID 2283601)
How it was run: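 HCT116 cells carrying an inducible beta-lactamase reporter were plated at 4000 cells/well, rested 5 h, then exposed to compounds in DMSO (217-fold dilution) for 16 h at 37C. CCF4-AM substrate was loaded 2 h at room temperature; 460/530 nm emission ratio scored gain-of-signal versus DMSO.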

[6] = target: Cellular tumor antigen p53 (Homo sapiens) (UniProt P04637); test: TOX21_p53_BLA_p5_ratio: Tox21 HCT-116 p53 Agonism Beta-lactamase Assay, Ratio, Phase 5 (AID 2283599)
How it was run: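 HCT-116 cells carrying a p53-inducible beta-lactamase reporter were seeded at 4000 cells/well and dosed after 5 h with compound in DMSO (217-fold dilution). After 16 h at 37C, CCF4-AM substrate was added for 2 h, and the 460/530 nm emission ratio was scored as gain-of-signal versus DMSO.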

[7] = TOX21_p53_BLA_p5_viability: Viability Assessment in the Tox21 HCT-116 p53 Agonism Beta-lactamase Assay, Phase 5 (AID 2283600)
How it was run: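 HCT-116 p53 beta-lactamase reporter cells, 4000/well, were exposed to compound (pin transfer, 217-fold dilution) for 16 hours at 37C. Cellular ATP was read by CellTiter-Glo luminescence after 30 min at room temperature.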

[8] = tested on: Brachyury (BRA) Protein Expression, Deisenroth Lab, TBXT (gene 6862); test: CCTE_Deisenroth_DEVTOX-GLR_legacy_Bra: (Legacy) CCTE's DevTox GLR-Endo Assay Evaluation of Brachyury (BRA) Protein Expression, Deisenroth Lab (AID 2284329; active means hit-call score of the fitted dose curve at least 0.9, where 1 is the maximum; inactive means score below 0.9)
How it was run: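 RUES2-GLR human pluripotent cells differentiated 48 h with two 24-h-interval chemical exposures (1 nM - 200 uM, 10 points); fixed, nuclear-stained, imaged. Bra+ cell percentage (intensity 5x BMAD above pluripotent control median) fitted relative to 0.2% DMSO.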

[9] = CCTE_Deisenroth_DEVTOX-GLR_legacy_CellCount: (Legacy) Viability Assessment in CCTE's DevTox GLR-Endo Assay, Deisenroth Lab (AID 2284331; active means hit-call score of the fitted dose curve at least 0.9, where 1 is the maximum; inactive means score below 0.9); conditions: actives raise or lower the signal
How it was run: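 Viability is taken from imaged nuclei counts in fixed RUES2-GLR cultures after 48 h of differentiation under two 24 h-spaced chemical exposures, 10 concentrations from 1 nM to 200 uM, gain or loss versus DMSO baseline.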

[10] = tested on: SRY-box transcription factor 2 (SOX2) Protein Expression, Deisenroth Lab, SOX2 (gene 6657); test: CCTE_Deisenroth_DEVTOX-GLR_legacy_Sox2: (Legacy) CCTE's DevTox GLR-Endo Assay Evaluation of SRY-box transcription factor 2 (SOX2) Protein Expression, Deisenroth Lab (AID 2284346; active means hit-call score of the fitted dose curve at least 0.9, where 1 is the maximum; inactive means score below 0.9)
How it was run: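 RUES2-GLR human pluripotent cells seeded 24 h, then differentiated 48 h in defined media with two chemical doses 24 h apart (10-point, 1 nM–200 uM). Fixed, nuclear-stained, imaged; % Sox2+ cells (>5x BMAD over endoderm control median), DMSO-subtracted, fitted upward.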

[11] = tested on: SRY-box transcription factor 2 (SOX2) Protein Expression, Deisenroth Lab, SOX2 (gene 6657); test: CCTE_Deisenroth_DEVTOX-GLR_Endo_SOX2: CCTE's DevTox GLR-Endo Assay Evaluation of SRY-box transcription factor 2 (SOX2) Protein Expression, Deisenroth Lab (AID 2284412)
How it was run: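 RUES2-GLR human pluripotent cells were seeded 24 h, then differentiated 48 h with two chemical exposures 24 h apart. Cells were fixed, nuclei stained and imaged by high-content microscopy. Endpoint is %SOX2+ cells over cell count, minus 0.2% DMSO control; 10-point series 1 nM–200 uM.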

[12] = tested on: Brachyury (BRA) Protein Expression, TBXT (gene 6862); test: CCTE_Deisenroth_DEVTOX-GLR_Endo_BRA: CCTE's DevTox GLR-Endo Assay Evaluation of Brachyury (BRA) Protein Expression, Deisenroth Lab (AID 2284417; active means hit-call score of the fitted dose curve at least 0.9, where 1 is the maximum; inactive means score below 0.9)
How it was run: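 Read-out: BRA+ cell count divided by total cell count by high-content imaging (5 fields per well), expressed relative to 0.2% DMSO solvent control. RUES2-GLR cells dosed twice over a 48 h differentiation; concentrations 1 nM - 200 uM.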

[13] = CCTE_Deisenroth_DEVTOX-GLR_Endo_CellCount: Viability Assessment in CCTE's DevTox GLR-Endo Assay, Deisenroth Lab (AID 2284420; active means hit-call score of the fitted dose curve at least 0.9, where 1 is the maximum; inactive means score below 0.9)
How it was run: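 RUES2-GLR pluripotent cells seeded 24 h, then differentiated 48 h in defined media with two chemical exposures 24 h apart. Nuclei counted by high-content imaging; 10-point 1 nM–200 uM series; percent change versus 0.2% DMSO.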

[14] = tested on: SRY-box transcription factor 17 (SOX17) Protein Expression, Deisenroth Lab, SOX17 (gene 64321); test: CCTE_Deisenroth_DEVTOX-GLR_Pluri_SOX17: CCTE's DevTox GLR-Pluri Assay Evaluation of SRY-box transcription factor 17 (SOX17) Protein Expression, Deisenroth Lab (AID 2284427)
How it was run: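 RUES2-GLR pluripotent cells were induced toward endoderm over 48 h and received two compound doses 24 h apart, in a 10-point series from 1 nM to 200 uM. The percentage of SOX17+ cells among total cells was measured by high-content imaging and reported minus the 0.2% DMSO control.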

[15] = CCTE_Harrill_HTTr_Viability_MCF7: CCTE's 6-hour Cell Viability Assessment for the High-Throughput Transcriptomics (HTTr) Platform, in MCF-7 cells cultured in DMEM + 10% fetal bovine serum, Harrill Lab (AID 2284010; active means hit-call score of the fitted dose curve at least 0.9, where 1 is the maximum; inactive means score below 0.9)
How it was run: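 Viability measured through PI dye exclusion by high-content imaging at 6 h post-dosing.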

[16] = CCTE_Harrill_HTTr_Apoptosis_MCF7: CCTE's 6-hour Apoptosis Assessment for the High-Throughput Transcriptomics (HTTr) Platform, in MCF-7 cells cultured in DMEM + 10% fetal bovine serum, Harrill Lab (AID 2284011; active means hit-call score of the fitted dose curve at least 0.9, where 1 is the maximum; inactive means score below 0.9)
How it was run: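 MCF-7 cells in DMEM + 10% FBS exposed 6 h to chemicals over an eight-point dilution series. Caspase-3/7 activation imaged by high-content CellEvent Green staining; fitted bidirectionally versus DMSO.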

Measured: AC50

NCC[C@H](O)C(=O)N[C@@H]1C[C@H](N)[C@@H](O[C@H]2O[C@H](CN)CC[C@H]2N)[C@H](O)[C@H]1O[C@H]1O[C@H](CO)[C@@H](O)[C@H](N)[C@H]1O
inactive: [1] | [2] | [3] | [4] | [5]

CCCCCCCCCCCCCCCC(=O)OC[C@@H](COP(=O)([O-])OCC[N+](C)(C)C)OC(=O)CCCCCCCCCCCCCCC
inactive: [1] | [2] | [3] | [4] | [5]

COc1cc(NS(=O)(=O)c2ccc(N)cc2)ncn1
inactive: [1] | [2] | [3] | [6] | [7] | [5]

CN1CCN2c3ccccc3Cc3ccccc3C2C1 (stereo not given)
inactive: [3] | [7]
active: [1] 38.9 µM | [2] 44.4 µM | [4] 37.8 µM | [5] 43.6 µM | [8] 52.7 µM | [9] 36.5 µM | [10] 50.1 µM | [11] 89.7 µM | [12] 71.3 µM | [13] 36.4 µM | [14] 57 µM

O=S(=O)(O)CCO
inactive: [1] | [2] | [3] | [4] | [7] | [5]

N.N.O=C([O-])C1(C(=O)[O-])CCC1.[Pt+4]
inactive: [1] | [2] | [3] | [6] | [7]

Nc1ccc(S(=O)(=O)Nc2ccnn2-c2ccccc2)cc1
inactive: [1] | [2] | [3] | [4] | [5]

CO[C@H]1C[C@H](O[C@H]2[C@H](C)[C@@H](O[C@@H]3O[C@H](C)C[C@H](N(C)C)[C@H]3O)[C@@H](C)C[C@]3(CO3)C(=O)[C@H](C)[C@@H](O)[C@@H](C)[C@@H](C)OC(=O)[C@@H]2C)O[C@@H](C)[C@@H]1O
inactive: [1] | [2] | [3] | [6] | [7]

CC(CCc1ccccc1)NCC(O)c1ccc(O)c(C(N)=O)c1 (stereo not given)
inactive: [1] | [2] | [3] | [4] | [7] | [5] | [15] | [16]

CC1CCc2c(N3CCC(O)CC3)c(F)cc3c(=O)c(C(=O)O)cn1c23 (stereo not given)
inactive: [1] | [2] | [3] | [4] | [5]

CCCCS
inactive: [1] | [2] | [3] | [6] | [7]

COc1cc2c(c(OC)c1OC)-c1c(cc3c(c1OC)OCO3)C[C@@H](C)[C@](C)(O)C2
inactive: [1] | [2] | [3] | [4] | [5]

Cc1ccccc1N1CCN(CCc2nnc3n2CCCC3)CC1
inactive: [1] | [2] | [3] | [4] | [7] | [5]

O=c1[nH]c2cc(C(F)(F)F)c(N3CCOCC3)cc2n(CP(=O)(O)O)c1=O
inactive: [1] | [2] | [3] | [4] | [5]

CCOC(=O)COc1ccc2c(C)c(CCN(CC)CC)c(=O)oc2c1
inactive: [1] | [2] | [3] | [6] | [7] | [5]
